Source: PubChem (The Scripps Research Institute Molecular Screening Center)
OPRM1-OPRD1 ag = agonists of OPRM1-OPRD1 heterodimerization, primary screen, cell-based, luminescence | Mu-type opioid receptor (Homo sapiens) + Delta-type opioid receptor (Homo sapiens), … | cells | activation, % at 9.3 µM | actives 0.3% (n = 340,000); in the data active means activation above about 18%;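 further: 0% = vehicle-treated cells and 100% = reference agonist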
MOR-DOR inv ag-1 = inverse agonists of MOR-DOR heterodimerization, primary screen, cell-based, luminescence. Mu-type opioid receptor (Homo sapiens) + Delta-type opioid receptor (Homo sapiens), …. cell-based MOR-DOR heterodimer luminescence, inverse agonism. inhibition, % at 9.3 µM. actives 0.21% (n = 340,000). AID 504357, 2011; in the data active means inhibition above about 22%, passing the limit was not always enough;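 further: 0% = cells with DMSO and 100% = wells without cells with DMSO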
HTR5A ag = HTR5A agonists in luminescence cell assay, primary screen, counter-screen for OPRM1-OPRD1 heterodimer agonist project, full-deck HTS. 5-hydroxytryptamine receptor 5A (Homo sapiens), P47898. actives 0.61% (n = 340,000). activation, % at 9.3 µM. AID 504692, 2011. cell-based; in the data active means activation mostly above about 9.5%, no sharp cut-off; inactive means mostly below about 7.6%;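 further: 0% = cells with vehicle only and 100% = reference agonist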
Target sequence (P47898 whole entry, looked up): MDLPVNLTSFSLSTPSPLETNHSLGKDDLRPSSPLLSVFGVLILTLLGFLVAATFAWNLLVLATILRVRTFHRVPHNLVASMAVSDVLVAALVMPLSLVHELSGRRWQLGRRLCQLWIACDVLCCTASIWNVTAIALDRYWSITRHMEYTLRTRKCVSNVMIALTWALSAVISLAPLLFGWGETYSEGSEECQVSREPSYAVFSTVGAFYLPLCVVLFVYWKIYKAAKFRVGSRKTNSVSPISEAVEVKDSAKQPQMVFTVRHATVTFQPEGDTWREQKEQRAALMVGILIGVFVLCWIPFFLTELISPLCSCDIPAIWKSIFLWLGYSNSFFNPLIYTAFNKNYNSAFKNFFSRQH
HTR5A inv ctr = HTR5A inverse agonists in luminescence cell assay, primary screen, counter-screen for OPRM1-OPRD1 heterodimer inverse agonist project, full-deck HTS | HTR5A cell line, inverse agonism | actives 0.083% (n = 340,000) | 5-hydroxytryptamine receptor 5A (Homo sapiens), P47898 | inhibition, % at 9.3 µM; in the data active means inhibition mostly above about 23%, no sharp cut-off; inactive means mostly below about 18%;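 further: 0% = cells with DMSO and 100% = no-cell wells with DMSO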
OPRM1-D1 inv cf = inverse agonists of MOR-DOR heterodimerization, confirmation, cell-based, luminescence. shares compounds with MOR-DOR inv ag-1. AID 504900, 2011. actives 20% (n = 580). inhibition, % at 9.3 µM. cells expressing OPRM1/OPRD1 heterodimer; in the data active means inhibition above about 32%;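 further: 0% = cells with DMSO and 100% = wells lacking cells with DMSO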
HTR5A inv count = HTR5A inverse agonists, counter-screen for OPRM1-OPRD1 inverse agonist project, cell-based, luminescence; shares compounds with MOR-DOR inv ag-1; HTR5A-expressing cells, inverse agonism; inhibition, % at 9.3 µM; 580 tested, under 10 active; AID 504914, 2011;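 further: 0% = cells with DMSO and 100% = no-cell wells with DMSO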
MOR-DOR inv ag-2 = inverse agonists of MOR-DOR heterodimerization, counter-screen for HTR5A inverse agonist project, cell-based, luminescence; shares compounds with HTR5A inv ctr; U2OS counter-screen cells, complementation luminescence; inhibition, % at 9.3 µM; 190 tested, under 10 active; AID 504912, 2011;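 further: 0% = cells with DMSO and 100% = wells without cells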
HTR5A inv conf = HTR5A inverse agonists, retest of hits, confirmation, cell-based, luminescence; shares compounds with HTR5A inv ctr; HTR5A-expressing cells, inverse agonism; inhibition, % at 9.3 µM; 190 tested, under 10 active; AID 504916, 2011;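 further: 0% = cells with DMSO and 100% = no cells with DMSO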
* marks the source's active call; other numbers are inactive results; i = inactive; · = not tested or not shown. Only some compounds are listed: those with a hit (about 1.1% of all), similar ones and a draw of the others. Unless noted, how the calls were made is not given here.

SMILES	OPRM1-OPRD1 ag	MOR-DOR inv ag-1	HTR5A ag	HTR5A inv ctr	OPRM1-D1 inv cf	HTR5A inv count	others
CCn1c(SCC(=O)N/N=C/c2c[nH]c3ccccc23)nnc1-c1ccc(Cl)cc1	2	-9	-7	26	·	·
O=C(CN1C(=O)C2C3CCC(C3)C2C1=O)OCC(=O)c1cccc([N+](=O)[O-])c1 (stereo not given)	-13	85*	-14	35*	-179	-27
Cc1ccccc1NC1(C#N)C(=O)Nc2ccccc21 (stereo not given)	-12	58*	-7	4	-251	-6
O=C(Nc1ccc(F)cc1)C(NC1CCCCC1)c1ccccc1 (stereo not given)	-1	4	-1	3	·	·
Cc1ccc(-c2cccc(NC(=O)C3C(C(=O)O)[C@@H]4C=C[C@H]3C4)c2)o1 (stereo not given in full)	-1	7	-2	6	·	·
O=C(CC1(O)C(=O)Nc2ccccc21)c1cccnc1 (stereo not given)	-9	52*	0	5	-41	-3
COc1ccc(-c2cccc3c2NC(=O)C3=O)cc1OC	-11	64*	-3	8	42*	16
Cc1ccccc1C(=O)c1cccn1CC(=O)NCc1ccccc1	-1	6	-2	6	·	·
Cc1ccc(S(=O)(=O)N2CCN(C(=O)NCc3ccc(F)cc3)CC2)c(C)c1	-3	13	3	-12	·	·
O=C(COC(=O)c1cnccn1)c1cccc([N+](=O)[O-])c1	-12	65*	-8	-2	-254	-45
CN1C(=O)/C(=C2/C=Cc3ccccc3N2CCCS(=O)(=O)O)SC1=S	-6	32*	-8	21	-52	-12
O=S(=O)(Nc1cccc2cccnc12)c1ccccc1	-8	47*	-4	9	-33	12
COc1ccc2[nH]c3c(=O)n4c(nc3c2c1)SCC4	0	3	0	1	·	·
COc1ccc(C(CNC(=O)c2cccc(S(=O)(=O)Nc3ccc(F)cc3)c2)N(C)C)cc1 (stereo not given)	4	-20	-4	10	·	·
Cc1cc(C(=O)COC(=O)c2ccc3c(c2)OCO3)c(C)n1CC1CCCO1 (stereo not given)	-1	5	2	-5	·	·
COc1cccc(NC(=O)Nc2ccc3c(c2)N(C)C(=O)CS3)c1	0	1	5	4	·	·
O=C(CN1C(=O)C(=O)N(C2CCCC2)C1=O)Nc1cc(Cl)ccc1[N+](=O)[O-]	2	-7	2	-5	·	·
COc1ccc(Cc2nc3ccc(C(=O)NCCc4ccccn4)cc3o2)cc1OC	-4	23	-3	-3	·	·
O=C1N=c2ccccc2=C1c1c(O)n(-c2cccc(F)c2)[nH]c1=O	-6	36*	-7	19	-44	10
CN1CCC(=O)N(CCSc2ccccc2)CC1	-2	9	8	-24	·	·
COc1ccc(C2=NN(CN3C(=O)C(=O)c4ccccc43)C(c3ccc(C)cc3)C2)cc1 (stereo not given)	-9	47*	-2	7	16	8
O=C(CNC(=O)c1ccc(Br)o1)OCC(=O)c1cccc([N+](=O)[O-])c1	-18	83*	-14	36*	i	-22
O=C(COc1coc(CN2CCCc3ccccc32)cc1=O)Nc1cccc([N+](=O)[O-])c1	6	-40	-1	2	·	·
CN(C(=O)c1cccc(NC(=O)Cc2ccc(NC(=O)C3CCCN(C(=O)C4CCCCC4)C3)cc2)c1)C1CCCCC1 (stereo not given)	0	1	2	-7	·	·
C=CCOC(=O)C1=C[C@@H](c2ccc3c(c2)OCO3)C[C@@H](OCc2ccc(CO)cc2)O1	-2	13	2	-7	·	·
SMILES	OPRM1-OPRD1 ag	MOR-DOR inv ag-1	HTR5A ag	HTR5A inv ctr	OPRM1-D1 inv cf	HTR5A inv count	others
O=C(CC1(O)C(=O)Nc2ccccc21)c1ccccc1O (stereo not given)	-9	50*	-5	-1	24	7
CC(NC(=O)COc1ccccc1)C(=O)OCC(=O)c1cc2ccccc2o1 (stereo not given)	-13	71*	-7	23	-16	2
COC(=O)c1cc(-c2ccc(Br)cc2)n[nH]1	0	-2	4	-11	·	·
O=C(/C=C/c1ccccc1)C1=C(O)C(=O)N(CCO)C1c1ccccc1[N+](=O)[O-] (stereo not given)	-10	52*	-4	20	-427	-37
O=C(Nc1ccc(O)c(-c2nc3ccccc3s2)c1)c1cccs1	-6	36*	-5	13	4	3
Cc1cc(=O)nc2c3ccccc3n(C(C)C(=O)NCCN3CCOCC3)n12 (stereo not given)	-3	16	2	-8	·	·
CC1COC(=O)C(NNc2ccc(Cl)c(Cl)c2)=N1 (stereo not given)	-6	30*	10	-29	13	2
O=C(COC(=O)CN1C(=O)C(=O)c2ccccc21)OCN1C(=O)c2ccccc2C1=O	-8	40*	0	-4	19	-3
O=C(OCC(=O)c1ccc(Cl)cc1Cl)c1ccc2c(c1)C(=O)N(c1cccc3ncccc13)C2=O	-8	43*	-2	2	-61	-32
Nc1cccc2c1C(=O)N(C(=O)/C=C/c1ccc(F)cc1)C2=O	3	-14	2	-6	·	·
COc1ccc2ccccc2c1CNC(C)c1ccccc1 (stereo not given)	-3	14	2	-6	·	·
O=C(NNc1cc(Br)c(O)c(Br)c1)c1ccccc1	-16	79*	-9	12	75*	22
COc1ccc(N=Cc2[nH]c3ccccc3c2O)cc1	-4	30*	1	22	-70	4
CN1C(=O)/C(=C/c2cc3c(cc2Br)OCO3)NC1=S	2	-8	-9	23*	·	·	MOR-DOR inv ag-2=i;HTR5A inv conf=-4
O=C(CC1(O)C(=O)N(Cc2ccccc2)c2ccccc21)c1ccncc1 (stereo not given)	-8	40*	-9	22	-152	-117
CC(=O)N(/N=C1\Sc2ccccc2C1=O)c1cccc(C)c1	-11	53*	-14	31	44*	-7
Cc1ccc2nc(NC(=O)Cc3cccs3)sc2c1	3	-16	1	-24	·	·
